Source: PubChem BioAssay (Tox21)
Inconclusive results are not listed. Activity calls are given as the source filed them. Unless noted, the call rests on the fitted dose curve; in most records, active means well fitted curve in the direction sought with a large enough effect in the repeat runs; inconclusive means weak or mixed curves; inactive means no such curve, though single readings can be large; an effect the other way counts as inactive or inconclusive.

Legend:
[1] = A CellTox Green Cytotoxicity Assay to monitor cytotoxicity in HepG2 cells - 8 hour (AID 1224890); further: nearly all actives have a fitted effect of over 45% in size
Procedure, shortened: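 Using 1536-well format, dye-containing HepG2 suspension was seeded, allowed 5 h at 37 C/5% CO2, dosed by pintool with compounds, positive and negative controls, and imaged for fluorescence across 40 h.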

[2] = qHTS assay to identify small molecule antagonists of the estrogen receptor alpha (ER-alpha) signaling pathway using the BG1 cell line in the presence of 0.1 nM 17-beta-estradiol - cell viability counter screen (AID 1259241); further: nearly all actives have a fitted effect of over 40% in size
Procedure, shortened: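 Viability in VM7Luc4E2 cells after 22 hr compound exposure under 0.1 nM 17beta-estradiol stimulation, by CellTiter-Fluor.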

[3] = qHTS assay to identify small molecule antagonists of the androgen receptor (AR) signaling pathway using the MDA cell line in the presence of 0.5 nM R1881 - cell viability counter screen (AID 1259242); further: nearly all actives have a fitted effect of over 45% in size
Procedure, shortened: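 Viability of MDA-kb2 cells was multiplexed with the luciferase AR readout; after 16 hr with compounds and R1881 at 0.5 nM final, CellTiter-Fluor fluorescence was recorded.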

[4] = qHTS assay to identify small molecule HDAC inhibitors (AID 1259364); further: potency means the concentration at half of the fitted maximal effect;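 further: wild-type HCT-116 cells with endogenous class I/II HDAC activity; nearly all actives have a fitted effect of over 45% in size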
Procedure, shortened: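 Read-out: luminescence of HDAC-Glo I/II reagent, 30 min RT, reflecting class I/II deacetylase activity in whole HCT-116 cells pre-exposed 2 h to DMSO-dissolved compounds.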

[5] = qHTS assay to identify small molecule HDAC inhibitors - cell viability counter screen (AID 1259365); further: series mostly up to about 92 µM; nearly all actives have a fitted effect of over 50% in size
Procedure, shortened: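 Cytotoxicity was gauged in wild-type HCT-116 cells after a brief 2hr treatment with DMSO-dissolved compounds at 37C and 5% CO2, using CellTiter-Glo luminescence developed for 30min at room temperature.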

[6] = qHTS assay to identify small molecule agonists of the sonic hedgehog signaling (Shh) pathway - cell viability counter screen (AID 1259366); further: nearly all actives have a fitted effect of over 50% in size
Procedure, shortened: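 Stable Gli1-Luc NIH/3T3 clone, 2,000 cells/well. Compound exposure 24hr at 37C. Read-out: CellTiter-Fluor fluorescence.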

[7] = qHTS assay to identify small molecule antagonists of the sonic hedgehog signaling (Shh) pathway - cell viability counter screen (AID 1259367); further: nearly all actives have a fitted effect of over 55% in size
Procedure, shortened: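 Seed 3T3 Gli1-Luc cells at 2,000 per well; incubate 4 hr; add compound in DMSO, then conditioned medium; incubate at 37C with 5% CO2; add CellTiter-Fluor after 23 hr; read fluorescence 1 hr later.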

[8] = qHTS assay to identify small molecule agonists of the sonic hedgehog signaling (Shh) pathway (AID 1259368; calls by dose curve;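 further: NIH/3T3-derived 3T3Gli1-Luc cells carrying a stable Gli1-driven firefly luciferase reporter; series mostly up to about 92 µM; nearly all actives have a fitted effect of over 15% in size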)
Procedure, shortened: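 A Gli1 transcriptional response element controlled firefly luciferase in 3T3Gli1-Luc cells. Compounds and a positive control were added 4 hr after plating, and cells were incubated a further 24 hr at 37 C before luminescence detection.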

[9] = qHTS assay to identify small molecule antagonists of the sonic hedgehog signaling (Shh) pathway (AID 1259369; calls by dose curve; further: nearly all actives have a fitted effect of over 45% in size)
Procedure, shortened: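 For antagonist detection, the reporter line received test compounds together with conditioned medium, incubated 24hr at 37 C, 5% CO2, then luminescence was recorded following 30min room-temperature luciferase reagent incubation.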

[10] = qHTS assay to identify small molecule agonists of the androgen receptor (AR) signaling pathway in the presence of an antagonist - cell viability counter screen (AID 1259379);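 further: MDA-kb2 human breast cancer cells carrying an MMTV luciferase reporter; series mostly up to about 92 µM; nearly all actives have a fitted effect of over 25% in size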
Procedure, shortened: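 Seed MDA-kb2 at 3,000 cells/well; incubate 5 hr, 37C, 0% CO2. Add nilutamide to 3.0uM final, then pin compounds at 15 concentrations. Incubate 16 hr. Add CellTiter-Fluor at 15 hr, read fluorescence after 1 hr.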

[11] = qHTS assay to identify small molecule agonists of the estrogen receptor beta (ER-beta) signaling pathway - cell viability counter screen (AID 1259380); further: nearly all actives have a fitted effect of over 30% in size
Procedure, shortened: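 CellTiter-Glo read, 30 min RT, same wells as bla assay; cells ER-beta-UAS-bla HEK293T; 16 hr compound, 37C; medium 2% charcoal-stripped FBS.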

[12] = qHTS assay to identify small molecule antagonists of the estrogen receptor beta (ER-beta) signaling pathway - cell viability counter screen (AID 1259382); further: series mostly up to about 92 µM; nearly all actives have a fitted effect of over 55% in size
Procedure, shortened: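 In this multiplexed counter screen, cells were seeded at 2,000 per well in medium with 2% charcoal-stripped FBS and incubated 6 hr before compound and 1nM final E2 were added. Sixteen hours later, ATP-based luminescence reported viability.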

[13] = qHTS assay to identify small molecule agonists or antagonists of the thyroid stimulating hormone receptor (TSHR) signaling pathway - wild type cell line counter screen (AID 1259384; calls by dose curve)
Procedure, shortened: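 Wild-type Hek293 cells, 800/well, 18 h at 37C, then compound with Ro20-1724 for 30 min RT. cAMP by HTRF (cAMP-d2/anti-cAMP cryptate), 1 h RT, fluorescence read. 15 concentrations, triplicates.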

[14] = target: Estrogen receptor beta (Homo sapiens) (UniProt Q92731); experiment: qHTS assay to identify small molecule agonists of the estrogen receptor beta (ER-beta) signaling pathway (AID 1259377; active means well fitted activation curve with a large enough effect in the signal ratio in the repeat runs, not every such curve was filed as active; the % refers to the signal ratio)
Chain of Estrogen receptor beta (Homo sapiens) (Q92731 whole entry, looked up): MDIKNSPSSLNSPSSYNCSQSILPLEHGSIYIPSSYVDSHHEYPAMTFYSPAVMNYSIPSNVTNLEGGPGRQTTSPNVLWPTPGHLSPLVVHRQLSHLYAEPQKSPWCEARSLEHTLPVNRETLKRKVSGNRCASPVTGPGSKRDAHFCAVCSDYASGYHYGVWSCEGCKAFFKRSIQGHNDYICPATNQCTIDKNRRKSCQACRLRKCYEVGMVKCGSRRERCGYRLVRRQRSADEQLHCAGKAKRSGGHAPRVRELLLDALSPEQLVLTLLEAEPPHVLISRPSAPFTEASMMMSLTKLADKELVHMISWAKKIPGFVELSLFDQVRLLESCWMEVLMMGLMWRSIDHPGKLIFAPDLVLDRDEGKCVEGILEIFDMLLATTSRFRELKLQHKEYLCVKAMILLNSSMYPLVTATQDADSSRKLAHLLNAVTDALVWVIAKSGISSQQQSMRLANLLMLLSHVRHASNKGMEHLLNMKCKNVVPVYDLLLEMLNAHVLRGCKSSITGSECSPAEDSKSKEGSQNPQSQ
Procedure, shortened: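 Measured by fluorescence intensity from a B/G FRET beta-lactamase substrate (2 h, room temperature) in ER-beta-UAS-bla HEK293T cells treated with DMSO-dissolved compounds for 16 hr at 37C and 5% CO2.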

[15] = target: Estrogen receptor beta (Homo sapiens) (UniProt Q92731); experiment: qHTS assay to identify small molecule antagonists of the estrogen receptor beta (ER-beta) signaling pathway (AID 1259378; active means well fitted inhibition curve with a large enough effect in the signal ratio in the repeat runs, not every such curve was filed as active; the % refers to the signal ratio)
Procedure, shortened: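 ER-beta-UAS-bla HEK293T cells in 2% charcoal-stripped FBS medium treated with compound plus 1nM final 17-beta-estradiol for 16 hr at 37C. Beta-lactamase reporter read by FRET substrate fluorescence after 2 hours at room temperature.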

[16] = target: Estrogen receptor (Homo sapiens) (UniProt P03372); experiment: qHTS assay to identify small molecule antagonists of the estrogen receptor alpha (ER-alpha) signaling pathway using the BG1 cell line in the presence of 0.1 nM 17-beta-estradiol (AID 1259244); further: nearly all actives have a fitted effect of over 50% in size
Chain of Estrogen receptor (Homo sapiens) (P03372 whole entry, looked up): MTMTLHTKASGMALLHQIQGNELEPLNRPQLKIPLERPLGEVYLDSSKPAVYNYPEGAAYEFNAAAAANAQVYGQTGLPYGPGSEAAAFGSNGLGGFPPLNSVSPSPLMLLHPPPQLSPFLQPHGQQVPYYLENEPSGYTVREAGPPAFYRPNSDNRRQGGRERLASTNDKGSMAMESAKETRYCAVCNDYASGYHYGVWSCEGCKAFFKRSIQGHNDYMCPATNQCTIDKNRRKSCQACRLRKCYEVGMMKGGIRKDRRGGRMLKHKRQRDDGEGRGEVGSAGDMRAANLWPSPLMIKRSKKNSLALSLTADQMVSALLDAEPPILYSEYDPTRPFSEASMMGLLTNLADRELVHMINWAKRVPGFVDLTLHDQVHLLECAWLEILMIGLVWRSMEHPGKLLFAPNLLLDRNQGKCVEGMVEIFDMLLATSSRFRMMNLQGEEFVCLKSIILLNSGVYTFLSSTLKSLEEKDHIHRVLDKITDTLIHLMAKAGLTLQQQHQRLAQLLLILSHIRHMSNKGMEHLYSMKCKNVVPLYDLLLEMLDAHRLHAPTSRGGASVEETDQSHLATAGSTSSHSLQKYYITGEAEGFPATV
Procedure, shortened: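 Estradiol at 0.1 nM (final) stimulates the endogenous ER-alpha of VM7Luc4E2 cells carrying an ERE-driven luciferase; compounds are co-incubated 22 h at 37C and luciferase output quantified by luminescence.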

[17] = qHTS assay to identify small molecule phospholipidosis (PLD) inducers (AID 1259344; active means well fitted curve in the direction sought with a large enough effect; an effect the other way counts as inactive or inconclusive; further: potency means the concentration at half of the fitted maximal effect)
Procedure, shortened: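 Quantitative HTS in HepG2: compound plus LipidTOX Red dye for 24 h, paraformaldehyde fixation with Hoechst 33342, widefield high-content imaging; amiodarone as positive and DMSO as negative control.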

[18] = target: Estrogen receptor (Homo sapiens) (UniProt P03372); experiment: qHTS assay to identify small molecule agonists of the estrogen receptor alpha (ER-alpha) signaling pathway in the presence of an antagonist (AID 1259383; calls by dose curve; further: top concentration of the series differs between compounds; nearly all actives have a fitted effect of over 15% in size)
Procedure, shortened: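 Stably transfected VM7Luc4E2 reporter cells, kept 5 days in charcoal-stripped serum, received ICI-182,780 at 10.0nM final before compound addition. Following 22hr incubation at 37C and 5% CO2, luciferase signal was read by luminescence.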

[19] = target: Androgen receptor (Homo sapiens) (UniProt P10275); experiment: qHTS assay to identify small molecule antagonists of the androgen receptor (AR) signaling pathway using the MDA cell line in the presence of 0.5 nM R1881 (AID 1259243); further: nearly all actives have a fitted effect of over 50% in size
Chain of Androgen receptor (Homo sapiens) (P10275 whole entry, looked up): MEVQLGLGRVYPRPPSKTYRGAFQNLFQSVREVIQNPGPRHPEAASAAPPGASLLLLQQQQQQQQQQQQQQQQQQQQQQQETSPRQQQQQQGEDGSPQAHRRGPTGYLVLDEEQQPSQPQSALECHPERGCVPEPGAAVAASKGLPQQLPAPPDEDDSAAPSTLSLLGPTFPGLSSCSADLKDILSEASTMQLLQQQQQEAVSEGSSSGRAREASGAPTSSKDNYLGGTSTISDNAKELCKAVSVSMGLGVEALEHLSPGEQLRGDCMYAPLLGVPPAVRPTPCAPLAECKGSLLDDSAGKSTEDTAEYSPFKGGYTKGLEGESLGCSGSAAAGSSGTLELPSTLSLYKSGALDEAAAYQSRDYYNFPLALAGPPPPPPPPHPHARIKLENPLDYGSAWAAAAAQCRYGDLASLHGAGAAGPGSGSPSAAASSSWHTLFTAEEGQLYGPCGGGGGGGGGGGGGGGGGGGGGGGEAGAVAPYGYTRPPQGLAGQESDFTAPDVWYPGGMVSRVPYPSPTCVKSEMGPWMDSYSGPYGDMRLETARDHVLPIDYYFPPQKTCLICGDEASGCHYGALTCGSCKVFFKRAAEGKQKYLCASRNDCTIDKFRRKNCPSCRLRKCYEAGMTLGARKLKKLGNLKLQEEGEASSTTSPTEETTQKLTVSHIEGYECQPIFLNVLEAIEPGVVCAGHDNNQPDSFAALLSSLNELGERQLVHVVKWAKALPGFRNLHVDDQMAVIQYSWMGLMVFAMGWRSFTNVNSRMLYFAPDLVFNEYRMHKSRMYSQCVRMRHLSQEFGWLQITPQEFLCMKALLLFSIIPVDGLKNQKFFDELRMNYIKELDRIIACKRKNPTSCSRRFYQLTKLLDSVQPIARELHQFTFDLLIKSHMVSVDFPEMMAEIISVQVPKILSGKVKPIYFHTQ
Procedure, shortened: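 Reporter cells cultured without CO2 receive test chemicals, then 0.5 nM R1881 final; after 16 hr at 37C, ONE-Glo is added and light output recorded.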

[20] = target: Androgen receptor (Homo sapiens) (UniProt P10275); experiment: qHTS assay to identify small molecule agonists of the androgen receptor (AR) signaling pathway in the presence of an antagonist (AID 1259381; calls by dose curve; further: nearly all actives have a fitted effect of over 15% in size)
Procedure, shortened: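 Test compounds at 15 concentrations were incubated for 16hr with MDA-kb2 reporter cells in presence of 3.0uM nilutamide (final). Signal: ONE-Glo luciferase luminescence.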

Measured: Potency

CCCCCCC(CO)CCCC (configuration not stated)
not listed: [14] | [15] | [16] | [17] | [18] | [19] | [20]
inactive: all other assays above

Nc1nc(-c2ccc([N+](=O)[O-])cc2)cs1
active: [4] 12.3 µM
inactive: [1] | [2] | [3] | [5] | [6] | [8] | [10] | [11] | [12] | [13]

O=C1OC(=O)c2c(Br)c(Br)c(Br)c(Br)c21
not listed: [11] | [16] | [17] | [18] | [19] | [20]
inactive: all other assays above

CC1CCCO1 (configuration not stated)
not listed: [13] | [14] | [16] | [17] | [18] | [19] | [20]
inactive: all other assays above

CCCCCCCCCCCCCCCCCC(=O)OCC(CC)CCCC (configuration not stated)
not listed: [12] | [15] | [16] | [17] | [18] | [19] | [20]
inactive: all other assays above

CC/C=C\C/C=C\C/C=C\CCCCCCCC(=O)OCC
not listed: [9] | [11] | [15] | [16] | [17] | [18] | [19] | [20]
inactive: all other assays above

CCCCCC
not listed: [14] | [15] | [16] | [17] | [18] | [19] | [20]
inactive: all other assays above

COc1cc(C(C)=O)ccc1OCCCN1CCC(c2noc3cc(F)ccc23)CC1
active: [17] 1 µM
inactive: [1] | [2] | [16] | [4] | [5] | [6] | [8] | [10] | [18] | [13]

O=C1OC[C@H](Cc2cccc(O)c2)[C@H]1Cc1cccc(O)c1
not listed: [14] | [15] | [16] | [17] | [18] | [19] | [20]
inactive: all other assays above

CC1CCC(C(C)CS)CC1S (configuration not stated)
not listed: [3] | [16] | [17] | [18]
inactive: all other assays above

CC(=O)C(C)=O
not listed: [14] | [15] | [16] | [17] | [18] | [19] | [20]
inactive: all other assays above

CC1=CC[C@@]23C[C@@H]1C(C)(C)[C@@H]2CC[C@H]3C
not listed: [14] | [16] | [17] | [18] | [19] | [20]
inactive: all other assays above

CC(=O)OCC(C)C
not listed: [3] | [11] | [13] | [17]
inactive: all other assays above

COc1ccc(C(=O)NCc2ccc(OCCN(C)C)cc2)cc1OC
not listed: [3] | [6] | [13] | [19] | [20]
inactive: all other assays above

CSCC[C@H](NC(=O)[C@H](Cc1c[nH]c2ccccc12)NC(=O)CCNC(=O)OC(C)(C)C)C(=O)N[C@@H](CC(=O)O)C(=O)N[C@@H](Cc1ccccc1)C(N)=O
not listed: [3] | [19] | [20]
inactive: all other assays above

CCNc1nc(N)nc(Cl)n1
not listed: [6] | [7] | [16] | [17] | [18] | [19] | [20]
inactive: all other assays above

CCCCCCC(O)CCCCCCCCCCC(=O)OC (configuration not stated)
inactive: [1] | [2] | [3] | [4] | [5] | [7] | [8] | [14] | [10] | [13]
